Assay outcomes as filed in PubChem BioAssay.
In the library only some 1.8% were active in any assay of this set; here they are far more common.
NFkB transloc pot: enhancers of NFkB p65 translocation in HUVEC – imaging, IL-1B stimulus, high-content imaging, primary screen; AID 819, 2007; 0.3% of 94,000 active; HUVEC IL-1B NFkB p65 nuclear translocation imaging; activation, % at 2 µM;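 active means activation above 40%, about the mean plus 3 SD, also judged a hit on visual image review; inconclusive means activation above 40% but not a hit on visual review; inactive means activation not above 40% and no visual hit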;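 further: percent activation is computed from the nuclear over cytoplasmic p65 intensity ratio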
HUVEC tox TNFa: cytotoxicity in TNFa-stimulated HUVEC, primary screen, cytotoxicity control for VCAM1 expression modulator project, imaging, Hoechst nuclei count | cell count reduction, % at 2 µM | HUVEC TNFalpha-stimulated, Hoechst cell count | 0.17% of 93,000 active;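 active means cell count reduction exceeding the screen mean by over 5 SD, scaled to untreated wells per plate, cut at about 78% in these data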;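 further: cells counted after 24 h of TNF alpha exposure following the 1 h pretreatment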
HUVEC tox IL1B: cytotoxicity in IL-1B stimulated HUVEC, primary screen, cytotoxicity control for IL-1B NFkB translocation project, imaging, Hoechst nuclear count, IL-1B stimulus; HUVEC cell count loss; cell count reduction, % at 2 µM; 0.41% of 94,000 active; AID 845, 2007;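 active means cell count reduction more than 3 SD above the screen-wide mean, cut at about 70% in these data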;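 further: normalized per plate to untreated control cells as the no-loss baseline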
VCAM1 TNFa inh: inhibitors of TNFa-induced VCAM1 expression, primary screen, imaging, HUVEC, TNFa stimulus, immunofluorescence | HUVEC TNFa-induced VCAM-1 immunofluorescence, high-content imaging | inhibition, % at 2 µM | 0.48% of 95,000 active | AID 802, 2007;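 active means inhibition above the batch mean plus 3 SD, with images confirmed as a hit by eye, cut at about 37% in these data; inconclusive means inhibition above that limit but hit not confirmed in images; inactive means inhibition not above that limit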;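 further: 0% = TNF-stimulated DMSO wells and 100% = unstimulated control wells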
IL1B NFkB inh: inhibitors of IL-1B driven NFkB p65 nuclear import, primary screen, imaging, HUVEC, IL-1B stimulus, high-content imaging | HUVEC IL-1B NFkB p65 nuclear translocation imaging | inhibition, % at 2 µM | 0.43% of 94,000 active | AID 796, 2007;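 active means inhibition above about 30% together with a positive call from visual inspection of the well image, limit read from the data; inconclusive means inhibition above a set limit but visual check negative; inactive means inhibition not above a set limit, visual check negative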;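 further: nuclear over cytoplasmic p65 intensity ratio measured by imaging; 0% = IL-1B stimulated DMSO wells and 100% = unstimulated DMSO wells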
E-sel TNF inh: E-selectin induction blockers in HUVEC – imaging, immunofluorescence, high content, primary screen. AID 1246, 2008. HUVEC TNFa-induced E-selectin immunofluorescence. inhibition, % at 2 µM. 0.71% of 120,000 active;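 active means inhibition above the batch mean plus 3 SD, and confirmed as a hit on visual image review, cut at about 43% in these data; inconclusive means passes the inhibition cutoff but fails visual image review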;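 further: 0% = TNF-stimulated DMSO wells and 100% = unstimulated control wells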
* marks the source's active call; other numbers are inactive results; ? = inconclusive; . = no result given.

SMILES	NFkB transloc pot	HUVEC tox TNFa	HUVEC tox IL1B	VCAM1 TNFa inh	IL1B NFkB inh	E-sel TNF inh
CCOCCCNCC(=O)N1CCN(S(=O)(=O)c2ccc(C)cc2)CC1	-4.5	0.0	-14.3	-13.1	4.5	.
COc1ccc(C(=O)Nc2cc(C(=O)c3ccccc3)c(C)oc2=O)cc1	7.1	-4.7	-21.5	2.6	-7.1	.
O=C(CN1CCN(c2ccccc2F)CC1)c1c[nH]c2ccccc12	-9.6	12.0	8.8	8.2	9.6	53.4*
CCn1c(SCC(=O)N2CCCC2)nc2ccccc2c1=O	?	-34.5	-32.1	2.4	-46.2	.
Cc1cc([N+](=O)[O-])nn1CC(=O)N1c2ccccc2CC1C (centres undefined)	.	.	.	.	.	16.0
N#Cc1c(NCc2ccccc2)ccnc1NCc1cccnc1	-1.9	.	19.1	92.9*	1.9	-18.4
N#CC1=C(N)Oc2cc(Nc3ccccc3)ccc2C1c1ccncc1 (centres undefined)	1.6	-4.2	-28.6	-5.5	-1.6	53.8*
Cc1ccc(S(=O)(=O)Cn2nnnc2C(C(C)C)N2CCN(c3nc4ccccc4s3)CC2)cc1 (centres undefined)	-10.6	40.0	-6.9	50.5*	10.6	-0.2
O=c1ccc2ccc(OCc3nnc(-c4ccccc4Br)o3)cc2o1	-4.5	-3.7	0.6	-7.6	4.5	73.5*
C=CCn1c(N2CCCC2)nc2c1c(=O)[nH]c(=O)n2C	1.2	22.0	-27.1	41.1*	-1.2	21.8
Cc1ccc(OCC(=O)N2CCCCCC2)c(C)c1	20.6	-17.7	85.9*	6.0	-20.6	-2.8
CN1C=CC2=C(C#N)C(N)C(C#N)(C#N)[C@H](c3ccccc3)[C@H]2C1 (some centres undefined)	5.2	-3.0	-11.0	-7.0	-5.2	-5.8
Cc1ccc2[nH]c(-c3ccccc3)cc(=O)c2c1	-18.6	37.0	19.8	63.7*	18.6	.
O=S(=O)(c1ccc(Oc2ccc(Br)cc2F)nc1)N1CCCCC1	-40.3	.	-43.5	.	40.3*	-35.1
O=C(c1ccco1)N(Cc1ccc([N+](=O)[O-])cc1)c1ccc(Br)cc1	-6.9	7.8	-6.6	-28.0	6.9	-21.8
COC(=O)/C=C/S(=O)(=O)c1ccc(NC(C)=O)cc1	-13.4	-26.0	-16.9	1.3	13.4	92.3*
CCOCCCNC(=S)N1C2CCC1CC(NC(=O)NC13CC4CC(CC(C4)C1)C3)C2 (centres undefined)	-1.0	-3.2	-27.8	2.2	1.0	16.4
Cn1c(=O)c2c(nc(CN3CCOCC3)n2CCCO)n(C)c1=O	.	.	.	.	.	-51.7
CCC12CCCN3CCC4(C(=C(C(=O)OC)C1)Nc1ccccc14)C32 (centres undefined)	9.2	-32.1	-14.5	6.3	-9.2	.
C=CC(=O)Nc1ccc(Br)cc1	3.8	5.4	1.3	52.4*	-3.8	12.1
CC(C)CC(C(=O)N1CCOCC1)N1Cc2ccccc2C1=O (centres undefined)	.	.	.	.	.	-20.2
CC(C)CCNC(=S)Nc1ccc(Br)cc1	.	.	.	.	.	-6.3
Cc1ccc2n(n1)c(=O)c(Cc1ccccc1)c([O-])[n+]2-c1ccccc1	.	.	.	.	.	25.0
Cc1ccc(N(C(=O)Cn2nnc(-c3ccc(F)cc3)n2)C(CC(C)C)C(=O)NCC2CCCO2)cc1 (centres undefined)	12.9	-0.9	-30.7	5.0	-12.9	-2.2
COc1ccc(-c2cc(C(F)(F)F)nc(NCc3ccco3)n2)cc1OC	7.0	-35.7	-20.2	0.8	-7.0	.
SMILES	NFkB transloc pot	HUVEC tox TNFa	HUVEC tox IL1B	VCAM1 TNFa inh	IL1B NFkB inh	E-sel TNF inh
O=C(O)C(Cc1ccccc1)N1Cc2ccccc2C1=O (centres undefined)	40.2*	-47.4	4.9	-8.5	-40.2	4.3
Cn1ncc(Br)c1C(=O)Nc1ccc(F)cc1F	-98.1	11.5	87.8*	-2.9	98.1*	-12.5
COc1ccc(-c2csc(CCN3N=C(C)CC3=O)n2)cc1	.	.	.	.	.	23.2
CN(Cc1ccccc1)C(=O)CSc1nnc(-c2ccco2)n1-c1ccccc1	0.1	-7.3	-5.2	-4.7	-0.1	-9.0
COc1cccc(OCCn2cc(C(=O)c3ccco3)c3ccccc32)c1	3.5	8.8	1.6	21.9	-3.5	-7.4
CC(=O)c1sc(NC(=O)C(C)C)nc1C	-97.8	-7.5	-18.7	6.3	97.8*	-2.6
CC(C(=O)Nc1ccc(F)c(F)c1F)N(C)CC(=O)Nc1ccccc1Br (centres undefined)	.	.	.	.	.	35.9
CCN(CC)c1ccc(-c2nn3c(-c4n[nH]c5c4CCC5)nnc3s2)cc1	-28.5	55.1	24.8	47.5*	28.5	2.6
Cc1ccc(C2C(C=Nc3c(C)n(C)n(-c4ccccc4)c3=O)=C(c3ccccc3)Oc3ccccc32)cc1 (centres undefined)	-2.6	-19.6	6.5	0.6	2.6	3.6
FC(F)(F)c1cc(-c2ccc3c(c2)OCO3)nc(NCc2ccco2)n1	-2.1	78.5*	21.4	77.6*	2.1	18.8
Cc1ccc(-c2nc(NC(=O)c3nn(C)cc3[N+](=O)[O-])sc2C)cc1	-24.4	26.4	26.4	91.7*	24.4	87.0*
CCSC1=C(C#N)C(c2ccc3c(c2)OCO3)C2=C(CCCC2=O)N1 (centres undefined)	66.3*	7.4	5.7	22.8	-66.3	-8.4
COc1ccc(NC(=O)CC2C(=O)N(c3cccc(OC)c3)C(=O)N2CCC(C)C)cc1 (centres undefined)	5.2	-42.3	-7.6	-3.9	-5.3	12.8
O=C(CSc1nnc(Cc2ccccc2)o1)NC1CCCCC1	0.8	4.9	-9.8	-0.8	-0.8	-25.4
CCCn1c(=O)c(C(=O)NCc2ccccn2)c(O)c2ccccc21	0.2	-1.1	84.6*	8.5	-0.2	-2.8
COc1ccc(N2CCN(C(=O)CSc3nnc4c(C)cc5cc(C)ccc5n34)CC2)cc1	-24.5	-13.6	92.5*	-4.9	24.5	.
O=C1C2CCCCC2C(=O)N1c1ccc(NC2CCCCC2)c([N+](=O)[O-])c1 (centres undefined)	.	.	.	.	.	-6.0
CCCn1c(=O)c(C(=O)NCc2cccnc2)c(O)c2ccccc21	5.7	-30.6	-18.3	-7.3	-5.7	.
CC(=O)Oc1ccc2oc(=O)c3c(c2c1)CCCN3C(=O)CN1CCOCC1	.	.	.	.	.	-29.2
Cc1cc(NC(=O)C2CC=CCC2C(=O)O)no1 (centres undefined)	5.7	-11.2	-26.7	6.4	-5.7	-9.6
COc1cc(NC(=O)CN2CCC(C)CC2)c(C)cc1[N+](=O)[O-]	.	.	.	.	.	83.0*
C/C(N)=C(/C#N)C(=O)COC(=O)c1ccc(C)c(S(=O)(=O)N2CCCCC2)c1	42.3*	3.0	0.3	1.6	-42.3	-26.7
O=C(COC(=O)c1ccc(Br)cc1)Nc1ccccc1Br	.	.	.	.	.	-66.2
Cc1cccnc1Nc1nc(-c2ccccn2)cs1	4.9	72.7	1.7	94.4*	-4.9	19.0
COC(=O)c1cn(NC(=O)c2cccc(OC)c2)c(=O)c2ccccc12	-14.5	-2.9	-7.4	27.9	14.5	10.6
CCOCc1cn(CC(=O)c2ccc([N+](=O)[O-])cc2)c(C)nc1=N	-6.3	-1.7	-7.8	-12.7	6.3	12.3
